# Assay outcomes as filed in PubChem.
# JMJD2A Tudor: qHTS Assay for Inhibitors of JMJD2A-Tudor Domain; Lysine-specific demethylase 4A (Homo sapiens), O75164; AlphaScreen JMJD2A-Tudor / H3K4me3 peptide binding; Potency, µM (top dose mostly 114 µM), without a hit: at the top dose activity change, negative = inhibition, most hits filed as inhibitors; 390,000 compounds, 4.4% hits; AID 504339, 2011; further: on the % scale 0 is the no-effect control and ±100 the full control effect; nearly all actives have a fitted effect of over 50% in size
# BAZ2B block: qHTS Assay for Inhibitors of BAZ2B. Bromodomain adjacent to zinc finger domain protein 2B (Homo sapiens), Q9UIF8. AlphaScreen BAZ2B-H3K14Ac peptide displacement. Potency, µM (doses to about 114 µM), for inactives: at the highest dose activity change, negative = inhibition, usual class: inhibitors. 360,000 compounds, 4.4% hits. AID 504333, 2011; further: on the % scale 0 is the no-effect control and ±100 the full control effect; nearly all actives have a fitted effect of over 60% in size
#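 Inhibition is scored as reduced AlphaScreen emission. The BAZ2B/b-H3(5-23)K14Ac complex (50 nM each) in PBS pH 7.4, 0.01% Tween-20 meets compound (up to 110 uM) for 30 min at RT before bead addition.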
# GLS inhibitor: qHTS for Inhibitors of Glutaminase (GLS); Glutaminase kidney isoform, mitochondrial (Homo sapiens), O94925; GLS enzymatic activity, qHTS titration; Potency, µM (doses to about 45.5 µM), for inactives: top-dose activity change, negative = inhibition, most hits filed as inhibitors; 410,000 compounds, 0.21% hits; AID 624170, 2012; further: on the % scale 0 is the no-effect control and ±100 the full control effect
#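 Compounds were pin-transferred onto hKGA, after which L-glutamine (1 mM solution) and a detection mix of glutamate oxidase, HRP and Amplex Red were added. Initial and 30 min RT fluorescence reads were collected.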
# HP1b chromo inh: HTS for Inhibitors of HP1-beta Chromodomain Interactions with Methylated Histone Tails | 390,000 compounds, 0.56% hits | Potency, µM (highest dose often 114 µM), without a hit: at the highest dose activity change, negative = inhibition, most hits filed as inhibitors | AlphaScreen HP1-beta / biotin-H3K9me3 peptide binding; further: nearly all actives have a fitted effect of over 70% in size
# Target sequence (P83916 whole entry, looked up): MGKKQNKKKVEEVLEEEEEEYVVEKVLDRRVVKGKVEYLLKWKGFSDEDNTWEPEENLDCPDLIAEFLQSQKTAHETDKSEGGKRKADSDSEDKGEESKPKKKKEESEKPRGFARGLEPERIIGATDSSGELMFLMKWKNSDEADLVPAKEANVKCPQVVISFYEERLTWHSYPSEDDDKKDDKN
#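 Compound inhibition of the preformed complex between 50 nM HP1-beta and 50 nM biotinylated H3K9me3 peptide was read by AlphaScreen. Buffer was PBS pH 7.4 with 0.01% Tween-20. Incubations ran 30 min at room temperature, with 10 ug/mL donor/acceptor beads.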
# G9a inh: qHTS Assay for Inhibitors of Histone Lysine Methyltransferase G9a. G9a H3K9 monomethylation, AlphaScreen, 2 h. Potency, µM (highest dose often 102 µM), for inactives: at the highest dose activity, negative = inhibition, hits mostly inhibitors. 350,000 compounds, 8.8% hits. Histone-lysine N-methyltransferase EHMT2 (Homo sapiens), Q96KQ7; further: on the % scale 0 is the no-effect control and ±100 the full control effect; nearly all actives have a fitted effect of over 75% in size
# Target sequence (Q96KQ7 913-1193 limits assumed): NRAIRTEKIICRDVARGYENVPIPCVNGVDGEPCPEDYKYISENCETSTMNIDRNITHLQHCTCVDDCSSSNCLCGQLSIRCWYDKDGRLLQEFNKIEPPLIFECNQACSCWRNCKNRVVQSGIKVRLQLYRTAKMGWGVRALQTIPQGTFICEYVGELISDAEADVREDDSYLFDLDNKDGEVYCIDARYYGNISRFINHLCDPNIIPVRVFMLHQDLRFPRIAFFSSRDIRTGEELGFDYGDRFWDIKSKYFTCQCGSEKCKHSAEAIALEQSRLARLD
#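 AlphaScreen detection with an anti-monomethyl H3K9 antibody quantified product after a 2 h room-temperature reaction containing 500 nM biotinylated H3K9 peptide, 20 µM SAM and 20 nM enzyme, which had been preincubated 15 min with compound.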
# * hit, by the source's call; ? = inconclusive; . = no result given; [ ] = dose if it differs, or a comment. Hits are enriched below; roughly 10% of the tested compounds scored in any of these assays. The call rests on the fitted dose curve; in most records, active means well fitted curve in the direction sought with a large enough effect; inconclusive means small, poorly fitted or top-dose-only effect, or another doubt; inactive means no such curve, though single readings can be large; an effect the other way counts as inactive or inconclusive. Potency means the concentration at half of the fitted maximal effect.
SMILES,JMJD2A Tudor,BAZ2B block,GLS inhibitor,HP1b chromo inh,G9a inh
CC1CCc2c(sc3nnn(CC(=O)Nc4ccc(Cl)cc4)c(=O)c23)C1 (stereo unspecified),-16%,1%,-12%,-18%,-4%[59 µM]
O=C(Nc1nc2ccccc2n1CCOc1ccccc1)c1ccco1,-7%,?,1%,42%,64%[59 µM]
CCCCOc1ccc(S(=O)(=O)NC(=O)NCc2ccc(OCCC)cc2)cc1,-12%,-3%,5%,36%,-10%[59 µM]
CCOc1ccccc1CNC(=O)CC(C)n1ccc(C)n1 (stereo unspecified),-20%,-3%,-3%,32%,4%[59 µM]
Cc1cc(NC(=O)Nc2cc(F)ccc2C)n(C)n1,-5%,1%,-2%,41%,5%
Cc1ccc(/C=N/NC(=O)c2cccs2)cc1[N+](=O)[O-],-19%,-22%[57.1 µM],6%,9%,20%
O=C(CSCC(=O)N1CCOCC1)Nc1ccccc1,3%,39%,-3%,20%,45µM*
Cc1ccc(Cl)cc1N(C)C(=O)c1sc2nc3n(c(=O)c2c1C)CCCC3,-27%,?,18%,57%,13µM*
CCN1CCCc2cc(CN(CCN3CCOCC3)C(=S)Nc3cccc(OC)c3)ccc21,50µM*,14µM*,18%,?,?
O=C(Nc1nnc(-c2ccc(F)cc2)o1)C1CCCN1S(=O)(=O)c1cccs1 (stereo unspecified),45µM*,79µM*,9%,35%,?
Cc1ccc(-n2c(=O)c3c(c4cc(C)ccc4n3C)n(CC(=O)NCc3ccccc3)c2=O)cc1,-15%,0%,1%,13%,-15%[59 µM]
Cc1nnsc1C(=O)N1CCN(c2ccc(C#N)cn2)CC1,-5%,3%,0%,8%,11%[59 µM]
O=[N+]([O-])c1ccc(Cl)c(CN2CCSCC2)c1,-29%,?,-1%,4%,?
CCCSc1nc(C)c2cc(C)cc(C)c2n1,69%,105%,-5%,162%,78%[59 µM]
Cn1c(SCC(=O)N2CCCc3ccccc32)ncc(C(=O)Nc2ccccc2)c1=O,0%,3%,5%,57%,2%[59 µM]
Cc1ccccc1-n1nnnc1SCC(=O)Nc1ccc(N2CCN(C)CC2)cc1,?,-32%[57.1 µM],39%,38%,50µM*
CCOc1ccc(S(=O)(=O)NCCC(=O)N(C)CC(=O)Nc2ccc(N3CCOCC3)cc2)cc1,-14%,-3%,26%,7%,35µM*
CN(C)c1ccc(CNS(=O)(=O)c2csc(C(N)=O)c2)cc1,-17%,-11%,?,15%,50µM*
Cc1nc2ccc(NS(=O)(=O)c3c(C)c(C)cc(C)c3C)cc2s1,-9%[11.4 µM],?,11%,50%,14µM*
CCOC(=O)N1CCN(S(=O)(=O)c2cc([N+](=O)[O-])c(C)cc2C)CC1,-23%,-31%,0%,4%,-5%
CCOc1ccc(C(=O)NCC(=O)N2CCc3ccccc3C2)cc1OCC,3%,13%,3%,30%,6%
O=C(CSc1nnnn1Cc1ccccc1)N1CCN(c2ccccc2)CC1,89µM*,-8%,16%,2%,45µM*
COc1cc(/C=N/NC(=O)C(=O)NCC2CCCO2)cc(Cl)c1O (stereo unspecified),-8%,-15%,86%,18%,-37%
CC(=O)Nc1ccc(-c2csc(N/N=C(/C)c3ccccc3)n2)cc1,?,?,9%,-17%,18µM*
CCOc1cc(/C=C2\SC(=S)N(C(C(=O)O)c3ccccc3)C2=O)ccc1O (stereo unspecified),-22%[11.4 µM],-20%,?,?,45µM*
O=C(OCC(=O)N1CCc2ccccc2C1)c1ccc(N2CCOCC2)c([N+](=O)[O-])c1,-28%,-35%,0%,-1%,40µM*
CC(C)(C)NC(=O)NC(=O)CN1CCCc2ccccc21,-30%,-22%,-10%,-10%,?
